# Results filed as inconclusive are left out. Unmarked numbers belong to inactive results. Active and inactive are the calls of the source. Calls follow the shape of the dose curve; as a rule, active = well fitted cell-killing curve with a large enough effect in the repeat runs; inconclusive = weak or mixed curves, or effect the other way; inactive = flat fitted curve, though single readings scatter.
# Assay: qHTS assay to identify small molecule agonists of the constitutive androstane receptor (CAR) signaling pathway - cell viability counter screen (AID 1224836)
# Details: HepG2-CYP2B6-hCAR viability, CellTiter-Fluor, 23 h, PK11195 added to every well; series mostly up to 92.4 µM; viability change, negative = cytotoxic: at the top concentration
# In short: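 Viability read-out: CellTiter-Fluor fluorescence after 23 h compound exposure at 37 C/5% CO2 in double-stable HepG2-CYP2B6-hCAR cells, with PK11195 present at 0.75 uM final; compounds tested in 15-point titration.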
# % is scaled to controls: 0 for no effect and ±100 for the full control effect; potency is read from the fitted curve at half-maximal effect.
# Also: nearly all actives have a fitted effect of over 45% in size.
SMILES,"viability change, negative = cytotoxic",Potency
C=C(C)[C@@H]1CCC2=CCC[C@@H](C)[C@]2(C)C1,-0.635%,
Oc1c(I)cc(I)c2cccnc12,1.68% [at 42.5 µM],
CN1CCCC(n2nc(Cc3ccc(Cl)cc3)c3ccccc3c2=O)CC1 (stereo not given),,23.7 µM (active)
CCC1NC(=O)c2cc(S(N)(=O)=O)c(Cl)cc2N1 (stereo not given),-6.51% [at 42.5 µM],
CCC=CC#N,-7.64%,
CC1CC(C)C(=O)C1=O (stereo not given),5.57%,
C1COC1,2.31%,
CCCCCCC(C)(C)C(=O)O,7.72%,
Cc1cccc(N(C)C(=S)Oc2ccc3c(c2)CCC3)c1,-0.422% [at 42.5 µM],
O=C1c2ccccc2C(=O)c2c(O)c(O)cc(O)c21,-18.6%,
CC1CC(OC(=O)C(O)c2ccccc2)CC(C)(C)N1C (stereo not given),0.633% [at 42.5 µM],
CCOC(C)=O,-0.0102%,
CCCCC(CC)COP(=O)(O)O (stereo not given),0.0425%,
CC(CCC(=O)O)C(=O)O (stereo not given),-3.02%,
CCC(C)COC(=O)CC(C)C (stereo not given),-6.79%,
CCCCN(CCCC)C(C(N)=O)c1ccc(OC)cc1 (stereo not given),-2.51% [at 42.5 µM],
Cc1ccco1,-2.37%,
CCCCCC[C@@H](O)C/C=C\CCCCCCCC(=O)OCC(O)CO (stereo not given in full),0.63%,
CCOC(=O)/C=C/C(=O)OCC,-1.44%,
C[C@@H]1CN(CCCn2c3ccccc3c3ccccc32)C[C@H](C)N1,,29.8 µM (active)

SMILES,"viability change, negative = cytotoxic",Potency
O=c1[nH]c2ccc(Cl)cc2o1,-6.83%,
O=C1Cc2cc(Cl)ccc2N1,3.55% [at 42.5 µM],
CCC(C)COC(C)=O (stereo not given),1.42%,
Nc1nnc(-c2ccc([N+](=O)[O-])o2)o1,,30.6 µM (active)
N#[N+]c1ccc2c(S(=O)(=O)[O-])cccc2c1O,-14%,
Cc1cc(O)c(C)c(C)c1O,3.75% [at 42.5 µM],
Oc1cccc(Nc2ccccc2)c1,-18.4%,
CC(=O)OCC(=O)NCCCOc1cccc(CN2CCCCC2)c1,1.52% [at 42.5 µM],
O=C(/C=C/c1ccccc1)OCCc1ccccc1,0.0932%,
CC(=O)Nc1ccc(C)cc1C,-3.52%,
COC(=O)c1nc(Cl)c(Cl)nc1N,-27.3% [at 42.5 µM],
CCCCCC[C@@H](O)C/C=C\CCCCCCCC(=O)O,-13.1%,
NCCNCCO,0.609%,
Cc1ccc2c(Br)cc(Br)c(O)c2n1,-11% [at 42.5 µM],
O=C(O)C[C@H](NC(=O)OCc1ccccc1)C(=O)O,1.27%,
O=C(Nc1cccc2c(=O)cc(-c3nn[nH]n3)oc12)c1ccc(OCCCCc2ccccc2)cc1,29.3% [at 42.5 µM],
CCOC(=O)c1ccc(I)cc1,3.27%,
CC(=O)c1ccc([N+](=O)[O-])cc1,0.706%,
CC[N+](CC)(CCNC(=O)C(=O)NCC[N+](CC)(CC)Cc1ccccc1Cl)Cc1ccccc1Cl,12% [at 42.5 µM],
Cc1ccc(C(C)(C)O)cc1,8.21%,

# Assay: qHTS assay to identify small molecule antagonists of the constitutive androstane receptor (CAR) signaling pathway - cell viability counter screen (AID 1224837)
# Details: HepG2-CYP2B6-hCAR viability, CellTiter-Fluor, 23 h, co-treated with 50 nM CITCO; series mostly up to 92.4 µM; activity change, negative = cytotoxicity: at the top concentration
# In short: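 HepG2 cells stably expressing hCAR and a CYP2B6-2.2kb reporter were plated and pre-incubated 4 hr at 37 C/5% CO2, then given compounds at 15 concentrations plus 50 nM CITCO (final). After 23 hr, viability was read by CellTiter-Fluor fluorescence.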
SMILES,"activity change, negative = cytotoxicity",Potency
C=C(C)[C@@H]1CCC2=CCC[C@@H](C)[C@]2(C)C1,-7.26%,
Oc1c(I)cc(I)c2cccnc12,-1.18% [at 42.5 µM],
CN1CCCC(n2nc(Cc3ccc(Cl)cc3)c3ccccc3c2=O)CC1 (stereo not given),,16.8 µM (active)
CCC1NC(=O)c2cc(S(N)(=O)=O)c(Cl)cc2N1 (stereo not given),2.67% [at 42.5 µM],
CCC=CC#N,-10.4%,
CC1CC(C)C(=O)C1=O (stereo not given),1.13%,
C1COC1,5.28%,
CCCCCCC(C)(C)C(=O)O,5.72%,
Cc1cccc(N(C)C(=S)Oc2ccc3c(c2)CCC3)c1,-1.24% [at 42.5 µM],
O=C1c2ccccc2C(=O)c2c(O)c(O)cc(O)c21,-13.9%,
CC1CC(OC(=O)C(O)c2ccccc2)CC(C)(C)N1C (stereo not given),7.29% [at 42.5 µM],
CCOC(C)=O,0.146%,
CCCCC(CC)COP(=O)(O)O (stereo not given),0.538%,
CC(CCC(=O)O)C(=O)O (stereo not given),6.14%,
CCC(C)COC(=O)CC(C)C (stereo not given),-5.07%,
CCCCN(CCCC)C(C(N)=O)c1ccc(OC)cc1 (stereo not given),0.948% [at 42.5 µM],
Cc1ccco1,-1.02%,
CCCCCC[C@@H](O)C/C=C\CCCCCCCC(=O)OCC(O)CO (stereo not given in full),1.52%,
CCOC(=O)/C=C/C(=O)OCC,-4.06%,
C[C@@H]1CN(CCCn2c3ccccc3c3ccccc32)C[C@H](C)N1,,26.6 µM (active)

SMILES,"activity change, negative = cytotoxicity",Potency
O=c1[nH]c2ccc(Cl)cc2o1,1.54%,
O=C1Cc2cc(Cl)ccc2N1,9.68% [at 42.5 µM],
CCC(C)COC(C)=O (stereo not given),1.65%,
Nc1nnc(-c2ccc([N+](=O)[O-])o2)o1,,48.6 µM (active)
N#[N+]c1ccc2c(S(=O)(=O)[O-])cccc2c1O,-0.971%,
Cc1cc(O)c(C)c(C)c1O,1.74% [at 42.5 µM],
Oc1cccc(Nc2ccccc2)c1,-18.2%,
CC(=O)OCC(=O)NCCCOc1cccc(CN2CCCCC2)c1,5.33% [at 42.5 µM],
O=C(/C=C/c1ccccc1)OCCc1ccccc1,3.02%,
CC(=O)Nc1ccc(C)cc1C,4.99%,
COC(=O)c1nc(Cl)c(Cl)nc1N,,29.8 µM (active)
CCCCCC[C@@H](O)C/C=C\CCCCCCCC(=O)O,-10.8%,
NCCNCCO,2.51%,
Cc1ccc2c(Br)cc(Br)c(O)c2n1,0.489% [at 42.5 µM],
O=C(O)C[C@H](NC(=O)OCc1ccccc1)C(=O)O,2.9%,
O=C(Nc1cccc2c(=O)cc(-c3nn[nH]n3)oc12)c1ccc(OCCCCc2ccccc2)cc1,21.8% [at 42.5 µM],
CCOC(=O)c1ccc(I)cc1,-0.756%,
CC(=O)c1ccc([N+](=O)[O-])cc1,1.08%,
CC[N+](CC)(CCNC(=O)C(=O)NCC[N+](CC)(CC)Cc1ccccc1Cl)Cc1ccccc1Cl,1.19% [at 42.5 µM],
Cc1ccc(C(C)(C)O)cc1,3.55%,

# From PubChem BioAssay (Tox21)
